Laboratory results from PubChem BioAssay (NCATS).
Inconclusive results are not listed. Entries that show only a call come without a potency. Activity calls are given as the source filed them. Calls come from the whole dose curve; as a rule, active = well fitted cell-killing curve with a large enough effect; inconclusive = small, poorly fitted or top-dose-only effect, or effect the other way; inactive = flat fitted curve, though single readings scatter.

The compounds below were run on CAOV3 (assay: Primary qHTS to identify gynecologic anti-cancer compounds using libraries of approved drugs and bioactive compounds (AID 1345084; note: nearly all actives have a fitted effect of over 55% in size)). Conditions: Gynecologic cancer cell panel viability, ATPlite luminescence, 48 h; series mostly up to 57.5 µM.
Source text: National Center for Advancing Translational Sciences [NCATS] Assay Overview: Chemotherapeutic drug responses vary from cancer to cancer and from patient to patient. These variations could be caused by a number of factors including patient genomic background, tumor mutations, tumor heterogeneity, and aspects of drug treatment. Chemotherapeutic drug resistance is also a common issue and can lead to ineffective treatment and patient death. Here we have profiled the cell killing effects of thousands of compounds to characterize the responses in three gynecological cancers, identify cancer-selective compounds, and understand the diversity of responses to these compounds from pan-cancer suppressors to single cell line selective compounds. In this assay, we screened a 7,914 compound drug library that included approved drug and bioactive compounds in six ovarian, three cervical, and […] placental cancer cell lines using the ATPlite assay for cell viability. […] The cervical cancer cell lines included HeLa, Ca Ski, and C-33 A. The placental cancer cell lines included JEG-3. HEK 293T cells were used as the control cell line to determine the selectivity index. ATPlite is a luminescence based assay reliant on the conversion of a luciferase substrate to light in the presence of ATP. As a cytotoxic compound will suppress growth and decrease the number of cells, the concentration of ATP will decrease, and less light signal will be detected in the well.
Assay Protocol Summary: 1,000 cells in 4 uL of media were dispensed into white, solid bottom 1536-well plates using a Multidrop Combi (Thermo Scientific). The Assay plates were incubated for 16 hours at 37 C with 5% CO2 in assay plates, followed by the addition of 23 nL of DMSO or drug dissolved in DMSO. Each compound was assayed in five concentrations (0.092, 0.46, 2.3, 11.5, and 57.5 uM), using the automated Wako 1536 Pin Tool workstation and incubated at 37 C with 5% CO2 48 hours. 4 uL of ATPlite, the ATP monitoring reagent, was then added to the each well of the assay plates using the Multidrop Combi reagent dispenser followed by incubation for 15 minutes at room temperature. The resulting luminescence was measured using the ViewLux plate reader.
Potency is the fitted concentration of half-maximal effect.

| Compound | Potency |
| --- | --- |
| COc1cc2c(Oc3ccc(NC(=O)C4(C(=O)Nc5ccc(F)cc5)CC4)cc3F)ccnc2cc1OCCCN1CCOCC1 | 10 µM (active) |
| CC(C)c1cc(C(=O)N2Cc3ccc(CN4CCN(C)CC4)cc3C2)c(O)cc1O | 3.98 µM (active) |
| OCCCNc1cc(-c2ccnc(Nc3cccc(Cl)c3)n2)ccn1 | inactive |
| COc1ccc(-c2cc3c(C)nc(N)nc3n(C3CCC(OCCO)CC3)c2=O)cn1 (stereo not given) | 1 µM (active) |
| Cn1c(=O)n(-c2ccc(C(C)(C)C#N)cc2)c2c3cc(-c4cnc5ccccc5c4)ccc3ncc21 | 0.562 µM (active) |
| CN(C)c1nc(Cc2ccc(NC(=O)c3ccc4ccccc4c3)cc2)nc(Cl)c1CC(=O)O | inactive |
| O=C(CCCCCCC(=O)Nc1ccc([C@H]2O[C@@H](CSc3nc(-c4ccccc4)c(-c4ccccc4)o3)C[C@@H](c3ccc(CO)cc3)O2)cc1)NO | inactive |
| COc1ccc(C(=O)CC2(O)C(=O)Nc3c(Cl)ccc(Cl)c32)cc1 (stereo not given) | inactive |
| CN(C1CCc2c(c3ccccc3n2CC(=O)O)C1)S(=O)(=O)c1ccc(F)cc1 (stereo not given) | inactive |
| COc1cc(Nc2ncc(F)c(Nc3ccc4c(n3)N(COP(=O)(O)O)C(=O)C(C)(C)O4)n2)cc(OC)c1OC | 11.2 µM (active) |
| CNC(=O)c1ccc(-c2cnc3ncc(Cc4ccc5ncccc5c4)n3n2)cc1F | inactive |
| O=C(Nc1cc(C(F)(F)F)cc(C(F)(F)F)c1)c1cc(Cl)ccc1O | 8.91 µM (active) |
| CCn1nnc2c(N3CCOCC3)nc(-c3ccc(NC(=O)Nc4ccc(C(=O)N5CCN(C)CC5)cc4)cc3)nc21 | 0.316 µM (active) |
| Cc1ccc(NC(=O)C2(c3ccc4c(c3)OC(F)(F)O4)CC2)nc1-c1cccc(C(=O)O)c1 | inactive |
| CCCCCCCCCC(=O)N[C@@H](Cc1c[nH]c2ccccc12)C(=O)N[C@H](CC(N)=O)C(=O)N[C@@H](CC(=O)O)C(=O)N[C@@H]1C(=O)NCC(=O)N[C@@H](CCCN)C(=O)N[C@@H](CC(=O)O)C(=O)N[C@H](C)C(=O)N[C@@H](CC(=O)O)C(=O)NCC(=O)N[C@H](CO)C(=O)N[C@@H]([C@@H](C)CC(=O)O)C(=O)N[C@@H](CC(=O)c2ccccc2N)C(=O)O[C@@H]1C | inactive |
| CS(=O)(=O)c1ccc(-c2cnc(N)c(C(=O)Nc3ccccc3)n2)cc1 | inactive |
| COc1ccc2c(OCc3nnc4ccc(-c5ccccc5)nn34)ccnc2c1 | inactive |
| Fc1cc(-c2cccc3ncc(-c4cnn(C5CCNCC5)c4)nc23)cc(F)c1CN1CCOCC1 | 31.6 µM (active) |
| Clc1cccc(-c2nnnn2Cc2cccnc2)c1Cl | inactive |
| CCCn1c(=O)c2[nH]c(-c3cnn(Cc4cccc(C(F)(F)F)c4)c3)nc2n(CC)c1=O | inactive |

| Compound | Potency |
| --- | --- |
| COc1cc2c(cc1-c1c(C)noc1C)ncc1[nH]c(=O)n([C@H](C)c3ccccn3)c12 | inactive |
| NCC(=O)Nc1ccc(-n2nc(C(F)(F)F)cc2-c2ccc3c(ccc4ccccc43)c2)cc1 | inactive |
| CCOc1ccccc1OCCNC(C)Cc1ccc(OC)c(S(N)(=O)=O)c1 (stereo not given) | inactive |
| NC1(Cc2ccc(Cl)cc2)CCN(c2ncnc3[nH]ccc23)CC1 | inactive |
| COc1cc(C(=O)NS(=O)(=O)c2ccccc2C)ccc1Cc1cn(C)c2ccc(NC(=O)OC3CCCC3)cc12 | inactive |
| Cc1nc2ccc(CN(C)c3ccc(C(=O)N[C@@H](CCC(=O)O)C(=O)O)s3)cc2c(=O)[nH]1 | inactive |
| Cc1cc(C(=O)N2CCN(c3cccc(Cl)c3)CC2)n(-c2ccccc2)n1 | inactive |
| CN(C)CC(C)(C)CNc1nn2c(-c3ccccc3)nnc2cc1C1CCC1 | inactive |
| CS(=O)(=O)N1CCN(Cc2cc3nc(-c4cccc5[nH]ncc45)nc(N4CCOCC4)c3s2)CC1 | inactive |
| CC[C@@]1(O)C(=O)OCc2c1cc1n(c2=O)Cc2cc3cc(O)ccc3nc2-1 | 0.355 µM (active) |
| CNC(=O)c1cc(Oc2ccc(NC(=O)Nc3cc(C(C)(C)C)nn3-c3ccc4ncccc4c3)c(F)c2)ccn1 | inactive |
| NC(=O)c1cccc2cn(-c3ccc([C@@H]4CCCNC4)cc3)nc12 | inactive |
| N#Cc1c(O)c2c(-c3ccc(-c4ccccc4O)cc3)csc2[nH]c1=O | inactive |
| CC(=O)Nc1sc2c(c1-c1nc3ccccc3s1)CNC2 | inactive |
| CCn1cc(-c2ccnc3[nH]c(-c4cccc(CN(C)C)c4)cc23)c(-c2ccc(NC(=O)N(C)C)cc2)n1 | inactive |
| CC(=O)SC[C@@H](C)C(=O)N1CCC[C@H]1C(=O)N[C@@H](Cc1ccccc1)C(=O)O | inactive |
| CCc1cc2c(cc1N1CCC(N3CCOCC3)CC1)C(C)(C)c1[nH]c3cc(C#N)ccc3c1C2=O | inactive |
| O=C1CCC[C@@H]2[C@H]3CCC[N+]4([O-])CCC[C@@H](CN12)[C@@H]34 (stereo not given in full) | inactive |
| CC[C@@H]1C(=O)N(C)c2cnc(Nc3ccc(C(=O)NC4CCC(N5CCN(CC6CC6)CC5)CC4)cc3OC)nc2N1C(C)C (stereo not given in full) | 12.6 µM (active) |
| Cc1ccc(C(=O)Nc2cccc(C(F)(F)F)c2)cc1-c1ccc2nc(NCCN3CCOCC3)ncc2c1 | 22.4 µM (active) |
